Results filed as inconclusive are left out. The source made the active and inactive calls. Unless noted, calls come from the whole dose curve; as a rule, active = well fitted curve in the direction sought with a large enough effect; inconclusive = small, poorly fitted or top-dose-only effect, or another doubt; inactive = no such curve, though single readings can be large; an effect the other way counts as inactive or inconclusive.

The nature of assay [1]: qHTS assay for small molecule antagonists of peroxisome proliferator-activated receptor delta signaling (AID 588535).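 Note: cells co-treated with a PPAR-delta agonist as stimulator during compound exposure.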 The note with it: HEK293T PPARd-UAS-bla, beta-lactamase FRET ratio, 18 h; 460 nm channel. A digest of the protocol:
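Titrations were run on PPAR-delta-UAS-bla HEK293T cells in charcoal/dextran-stripped serum, incubated 18 h at 37 C. CCF4 fluorescence (460/530 nm) after 2 h RT; Hill equation yields IC50 and maximal response.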
For orientation: Quantitative high-throughput screening tests each substance at several concentrations.

Assay [2] addresses Peroxisome proliferator-activated receptor gamma (Homo sapiens) (UniProt P37231). In words: qHTS assay for small molecule agonists of peroxisome proliferator-activated receptor gamma signaling (AID 588536; active = well fitted curve in the direction sought with a large enough effect in the signal ratio, with a control signal flat, not every such curve was filed as active; the % refers to the signal ratio;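 note: 0% = DMSO basal wells and 100% = rosiglitazone at 2 µM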). The conditions noted are these: HEK293 PPARg-UAS-bla, beta-lactamase ratio, 16 h, percent of rosiglitazone response, DMSO as zero; series mostly up to 76.7 µM. In outline:
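Using GeneBLAzer HEK293 cells, response was quantified by CCF4 fluorescence and normalized between basal DMSO (0%) and rosiglitazone 2 uM (100%); curves yielded half-maximal stimulation concentration and efficacy.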

Assay [3] shares this target. The assay is described as follows: qHTS assay for small molecule antagonists of peroxisome proliferator-activated receptor gamma signaling (AID 588537; active = well fitted inhibition curve with a large enough effect in the signal ratio, with a control signal flat, not every such curve was filed as active; the % refers to the signal ratio;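 note: reporter cells co-stimulated with 50 nM rosiglitazone agonist during compound treatment; % of control where 0% means no effect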). The note with it: HEK293 PPARg-UAS-bla, beta-lactamase ratio, antagonist mode; series mostly up to 76.8 µM. In outline:
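Antagonist-mode β-lactamase reporter screen run as a titration series. HEK293 PPARγ-UAS-bla cells are stimulated with rosiglitazone (50 nM final) for 16 h, then CCF4 is read at 460/530 nm. Data are scaled between DMSO and rosiglitazone and fitted to the Hill equation.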

The target in assay [4] is Vitamin D3 receptor (Homo sapiens) (UniProt P11473). The assay is described as follows: qHTS assay for small molecule agonists of vitamin D receptor signaling (AID 588543; calls by dose curve;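 note: 0% = DMSO basal and 100% = reference agonist control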). The note with it: HEK293T VDR-UAS-bla, beta-lactamase ratio, 16 h; series mostly up to 76.8 µM. A digest of the protocol:
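Agonist-mode beta-lactamase reporter: HEK293T VDR-UAS-bla cells in charcoal-stripped 2% FBS, compound series 16 h 37 C, CCF4 2 h RT. EC50 from Hill fit, scaled against DMSO and 50 nM calcitriol control.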

Assay [5] can be described thus: qHTS assay for small molecule agonists of retinoid X receptor alpha signaling (AID 588544; calls by dose curve;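 for activation: 0% = DMSO basal wells and 100% = reference agonist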). The conditions noted are these: HEK293T RXRa-UAS-bla, beta-lactamase reporter, 18 h; 530 nm emission.
The target in assay [6] is Retinoic acid receptor RXR-alpha (Homo sapiens) (UniProt P19793). Described as above. The note with it: HEK293T RXRa-UAS-bla, beta-lactamase reporter, 18 h; series mostly up to 76.7 µM.
Sequence of Retinoic acid receptor RXR-alpha (Homo sapiens) (P19793 whole entry, looked up): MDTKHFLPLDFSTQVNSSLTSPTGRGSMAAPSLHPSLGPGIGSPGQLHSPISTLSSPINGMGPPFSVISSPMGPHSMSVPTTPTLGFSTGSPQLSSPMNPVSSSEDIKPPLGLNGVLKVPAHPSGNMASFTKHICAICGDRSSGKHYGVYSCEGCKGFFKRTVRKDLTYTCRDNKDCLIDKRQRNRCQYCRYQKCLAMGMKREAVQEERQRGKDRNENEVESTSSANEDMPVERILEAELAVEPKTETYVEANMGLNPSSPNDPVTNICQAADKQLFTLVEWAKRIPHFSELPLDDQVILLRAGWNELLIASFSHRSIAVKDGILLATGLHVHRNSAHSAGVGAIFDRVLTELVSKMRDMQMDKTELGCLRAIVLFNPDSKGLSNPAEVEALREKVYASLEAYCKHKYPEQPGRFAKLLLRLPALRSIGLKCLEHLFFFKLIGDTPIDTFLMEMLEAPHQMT
The target in assay [7] is Thyroid hormone receptor beta (Homo sapiens) (UniProt P10828). The assay is described as follows: qHTS assay for small molecule agonists of thyroid hormone receptor beta signaling (AID 588545; calls by dose curve;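 note: 0% = DMSO only and 100% = 10 nM T3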). The note with it: TR-UAS-bla GripTite HEK 293, beta-lactamase ratio, agonist mode, 18 h; series mostly up to 76.7 µM. A digest of the protocol:
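TR-UAS-bla GripTite HEK 293 cells (2500/well, medium with 2% charcoal/dextran FBS) were treated in agonist mode for 18 h at 37 C, titrated. Beta-lactamase was read by CCF4 ratio after 2 h; normalized to 10 nM T3 (100%) and DMSO, Hill-fitted for EC50 and efficacy.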

Assay [8] can be described thus: qHTS assay for small molecule activators of the nuclear factor-kappa B (NF-kB) signaling pathway (AID 651749; active = well fitted activation curve with a large enough effect in the signal ratio; the % refers to the signal ratio; note: % of control where 0% means no effect). The conditions noted are these: NF-kB-bla ME-180 cells, beta-lactamase FRET ratio, 16 h; activation: stronger effect = higher value. In outline: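 Activation measured after 16 hr compound treatment at 37C, 5% CO2, of 2,000 ME-180 cells/well stably expressing an NF-kB response element–driven beta-lactamase reporter, via FRET-disruption fluorescence.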

Assay [9] can be described thus: qHTS assay for environmental chemicals that activate the Aryl hydrocarbon Receptor (AhR) signaling pathway (AID 651777). Note: % of control where 0% means no effect; nearly all actives have a fitted effect of over 15% in size. The conditions noted are these: 1A2-DRE human hepatoma cells, luciferase, 24 h; activation: stronger effect = higher value. In outline:
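Concentration–response screening used 1,200 1A2-DRE cells per well, 24 hr compound exposure (37 C, 5% CO2), and One-Glo luminescence as the AhR-driven CYP1A2 reporter signal.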

Assay [10] concerns the target Peroxisome proliferator-activated receptor alpha (Homo sapiens) (UniProt Q07869). In words: qHTS assay for small molecule agonists of the peroxisome proliferator-activated receptor alpha (PPARalpha) signaling pathway (AID 651778). Note: % of control where 0% means no effect. The conditions noted are these: PathHunter PPARalpha complementation, chemiluminescence, 6 h; max response: stronger effect = higher value. In outline:
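Chemiluminescence from complemented enzyme reported PPARalpha activation in cells after 6 hr of compound treatment at 37 C. The detection reagent was incubated for 60 min at room temperature, and compounds were scored as agonists.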

A short description of assay [11]: qHTS assay for small molecule agonists of the antioxidant response element (ARE) signaling pathway measured by Nrf2-dependant transcriptional activity (AID 720636; active = well fitted curve in the direction sought with a large enough effect in the repeat runs; an effect the other way counts as inactive or inconclusive; note: % of control where 0% means no effect). The conditions noted are these: ARE-luc HepG2, Nrf2 luciferase reporter, 16 h; series mostly up to 92.4 µM. A digest of the protocol: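 Attachment 6 hr at 37 C, then compound versus DMSO vehicle for 16 hr in ARE-luc HepG2 cells (1% dialyzed FBS); luminescence recorded 30 min after ONE-Glo addition at room temperature.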

A short description of assay [12]: qHTS assay for small molecule agonists of the antioxidant response element (ARE) signaling pathway measured by Nrf2-dependant transcriptional activity - cell viability counter screen (AID 720653; active = well fitted curve in the direction sought with a large enough effect in the repeat runs; an effect the other way counts as inactive or inconclusive; note: potency is the fitted concentration of half-maximal effect; for max response: % is set by controls: 0 for no effect and ±100 for the full control effect). The note with it: ARE-bla HepG2 viability, CellTiter-Glo ATP luminescence, 16 h; max response: stronger effect = lower value. A digest of the protocol: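 Cytotoxicity counter screen: intracellular ATP quantified by CellTiter-Glo luminescence in the same ARE-bla HepG2 plates, after 16 h compound exposure and a 2 h beta-lactamase substrate step.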

Assay [13] in a line: qHTS assay for cell viability of HEK293 cells (AID 743288). Note: % is set by controls: 0 for no effect and ±100 for the full control effect; nearly all actives have a fitted effect of over 50% in size. The conditions noted are these: ATP luminescence (CellTiter-Glo), 18 h; max response: stronger effect = lower value. In outline: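 Readout is luciferase-coupled ATP content (CellTiter-Glo luminescence, 30 min room temperature) as a measure of metabolically competent cells. Parental HEK293 cells were plated 5 h or more before compound addition, then treated 18 h at 37 C.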

Assay [14] is described as follows: qHTS assay for cell viability of the p53RE-bla HCT-116 cell line (AID 743292). Note: nearly all actives have a fitted effect of over 55% in size. Note: potency is the fitted concentration of half-maximal effect. The note with it: p53RE-bla HCT-116 viability, ATP luminescence, 16 h; series mostly up to 95 µM. In outline: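 Compound-exposed HCT-116 (p53RE-bla) cells, 4,000 per well, were kept 16 h at 37 C following a 5 h preincubation. Cell number was estimated from total ATP by CellTiter-Glo luminescence read after 30 min at room temperature.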

Assay [15] addresses Nuclear receptor subfamily 1 group I member 2 (Rattus norvegicus) (UniProt Q9R1A7). The assay is described as follows: qHTS assay for small molecule activators of the rat pregnane X receptor (rPXR) signaling pathway (AID 651751; call rule not given here; note: 0% is about no effect). The note with it: rPXR reporter cells, luciferase (One-Glo), 24 h.
The nature of assay [16]: qHTS assay for small molecule activators of the human pregnane X receptor (PXR) signaling pathway (AID 720659; call rule not given here; note: 0% is about no effect). The conditions noted are these: DPX-2 HepG2 CYP3A4-luciferase, 24 h; series mostly up to 92.3 µM.
The target in assay [17] is Vitamin D3 receptor (Homo sapiens) (UniProt P11473). The assay is described as follows: qHTS assay for small molecule antagonists of vitamin D receptor signaling (AID 588541; calls by dose curve; note: potency is the fitted concentration of half-maximal effect). The conditions noted are these: HEK293T VDR-UAS-bla, beta-lactamase ratio, antagonist mode; series mostly up to 76.7 µM. In outline:
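Antagonist-mode beta-lactamase reporter assay: HEK293T VDR-UAS-bla cells were exposed to titrated compound alongside 1-alpha,25-dihydroxyvitamin D3 at 3 nM final for 16 h. Values were normalized to the 50 nM agonist control and DMSO basal, with IC50 and efficacy from Hill equation fits.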

Assay [18] in a line: qHTS assay for small molecule antagonists of retinoid X receptor alpha signaling (AID 588546; active = well fitted inhibition curve with a large enough effect in the signal ratio, with a control signal flat, not every such curve was filed as active; the % refers to the signal ratio;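 note: cells stimulated with 9-cis-retinoic acid as agonist; % is set by controls: 0 for no effect and ±100 for the full control effect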). The conditions noted are these: HEK293T RXRa-UAS-bla, beta-lactamase ratio, antagonist mode; measured here: W530 green channel, cytotoxicity proxy. A digest of the protocol: (§1)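 Beta-lactamase reporter inhibition, read as CCF4 fluorescence ratio (ex 405, em 460/530 nm) after 2 h at RT. HEK293T UAS-bla cells, 2500/well, were stimulated with 9-cis-RA at 500 or 100 nM final alongside test compound for 18 h at 37 C.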

Assay [19] has as its target Retinoic acid receptor RXR-alpha (Homo sapiens) (UniProt P19793). The assay is described as above. The conditions noted are these: HEK293T RXRa-UAS-bla, beta-lactamase ratio, antagonist mode. A digest of the protocol:
as §1

Assay [20] is described as follows: qHTS assay for small molecule activators of the p53 signaling pathway (AID 651743; active = well fitted activation curve with a large enough effect in the signal ratio, not every such curve was filed as active; the % refers to the signal ratio; note: % of control where 0% means no effect). The conditions noted are these: HCT-116 p53RE-bla, beta-lactamase FRET ratio, 16 h; activation: stronger effect = higher value. In outline: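 After 16 hours compound treatment at 37 C, HCT-116 cells stably expressing p53RE-driven beta-lactamase were loaded with LiveBLAzer B/G FRET substrate for 2 hours at room temperature. Fluorescence intensity served as the p53 activation read-out.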

Sequence of Vitamin D3 receptor (Homo sapiens) (P11473 whole entry, looked up): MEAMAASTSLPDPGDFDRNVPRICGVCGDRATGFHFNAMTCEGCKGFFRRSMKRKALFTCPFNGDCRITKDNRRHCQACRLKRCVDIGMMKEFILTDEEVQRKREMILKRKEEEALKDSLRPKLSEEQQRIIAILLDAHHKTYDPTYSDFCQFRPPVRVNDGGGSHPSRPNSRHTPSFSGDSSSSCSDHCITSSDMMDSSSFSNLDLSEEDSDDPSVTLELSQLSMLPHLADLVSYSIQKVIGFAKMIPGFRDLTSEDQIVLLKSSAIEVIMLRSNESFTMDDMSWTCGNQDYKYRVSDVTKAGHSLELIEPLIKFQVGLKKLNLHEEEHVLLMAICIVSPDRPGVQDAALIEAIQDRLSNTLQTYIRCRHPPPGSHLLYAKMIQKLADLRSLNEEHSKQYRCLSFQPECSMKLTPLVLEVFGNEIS
Sequence of Peroxisome proliferator-activated receptor alpha (Homo sapiens) (Q07869 whole entry, looked up): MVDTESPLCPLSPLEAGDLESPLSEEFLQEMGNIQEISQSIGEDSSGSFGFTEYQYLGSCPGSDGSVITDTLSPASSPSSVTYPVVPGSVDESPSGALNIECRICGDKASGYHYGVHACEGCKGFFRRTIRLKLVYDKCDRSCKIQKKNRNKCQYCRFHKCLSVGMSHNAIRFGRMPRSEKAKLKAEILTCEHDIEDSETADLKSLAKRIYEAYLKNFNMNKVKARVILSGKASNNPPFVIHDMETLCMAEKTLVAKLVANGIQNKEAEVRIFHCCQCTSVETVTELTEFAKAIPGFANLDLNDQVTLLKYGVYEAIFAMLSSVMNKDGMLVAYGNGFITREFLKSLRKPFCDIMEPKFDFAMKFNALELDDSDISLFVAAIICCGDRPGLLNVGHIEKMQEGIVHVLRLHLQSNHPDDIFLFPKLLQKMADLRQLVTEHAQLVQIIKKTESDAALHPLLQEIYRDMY
Sequence of Peroxisome proliferator-activated receptor gamma (Homo sapiens) (P37231 whole entry, looked up): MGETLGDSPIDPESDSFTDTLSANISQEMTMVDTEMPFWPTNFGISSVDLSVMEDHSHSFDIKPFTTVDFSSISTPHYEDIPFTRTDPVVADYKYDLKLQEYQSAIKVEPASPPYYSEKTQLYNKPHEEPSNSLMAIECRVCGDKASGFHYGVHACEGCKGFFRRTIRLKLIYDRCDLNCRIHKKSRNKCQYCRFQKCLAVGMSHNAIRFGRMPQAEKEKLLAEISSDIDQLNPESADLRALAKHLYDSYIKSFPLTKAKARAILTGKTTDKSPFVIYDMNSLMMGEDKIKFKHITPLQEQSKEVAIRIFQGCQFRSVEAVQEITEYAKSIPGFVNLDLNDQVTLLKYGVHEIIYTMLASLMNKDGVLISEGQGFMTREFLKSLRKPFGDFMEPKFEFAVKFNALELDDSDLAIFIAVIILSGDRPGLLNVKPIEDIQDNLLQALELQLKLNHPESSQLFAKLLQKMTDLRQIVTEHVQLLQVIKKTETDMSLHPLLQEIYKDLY
Sequence of Nuclear receptor subfamily 1 group I member 2 (Rattus norvegicus) (Q9R1A7 whole entry, looked up): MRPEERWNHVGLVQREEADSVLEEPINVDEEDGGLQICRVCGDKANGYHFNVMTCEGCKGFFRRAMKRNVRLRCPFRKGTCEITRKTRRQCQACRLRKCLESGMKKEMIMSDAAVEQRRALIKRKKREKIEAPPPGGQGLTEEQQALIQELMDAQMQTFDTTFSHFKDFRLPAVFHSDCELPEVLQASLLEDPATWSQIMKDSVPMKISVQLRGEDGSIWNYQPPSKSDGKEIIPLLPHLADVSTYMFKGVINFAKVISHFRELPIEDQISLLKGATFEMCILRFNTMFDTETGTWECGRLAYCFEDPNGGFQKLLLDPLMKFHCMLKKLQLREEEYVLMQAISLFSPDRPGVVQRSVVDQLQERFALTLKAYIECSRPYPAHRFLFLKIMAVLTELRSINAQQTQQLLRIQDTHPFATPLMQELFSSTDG
Sequence of Thyroid hormone receptor beta (Homo sapiens) (P10828 whole entry, looked up): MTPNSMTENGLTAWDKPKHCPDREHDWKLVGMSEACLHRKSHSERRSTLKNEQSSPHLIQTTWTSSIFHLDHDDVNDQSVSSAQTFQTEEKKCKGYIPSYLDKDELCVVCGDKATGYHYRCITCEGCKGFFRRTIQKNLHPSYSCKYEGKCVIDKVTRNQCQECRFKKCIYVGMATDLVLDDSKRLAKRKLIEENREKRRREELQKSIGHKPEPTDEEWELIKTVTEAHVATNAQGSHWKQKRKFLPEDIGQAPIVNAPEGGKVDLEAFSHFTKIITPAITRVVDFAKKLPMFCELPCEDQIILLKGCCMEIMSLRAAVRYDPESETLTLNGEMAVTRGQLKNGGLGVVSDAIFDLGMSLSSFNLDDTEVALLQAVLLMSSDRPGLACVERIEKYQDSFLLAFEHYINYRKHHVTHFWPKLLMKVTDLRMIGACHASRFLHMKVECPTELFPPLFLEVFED

In the case of `CN(C)c1nc(=O)n(C2CCC(O)CC2)c(=O)n1C` (stereo not drawn), the max response in [1] is 20.4%; in assay [5] it was -9.86%; in assay [10] it was -3.35% (inactive); in assay [12], 6.16% (inactive); in assay [13] it was -7.57% (inactive); in [15] it was -1.79% (inactive). In addition, the result in assay [2], in assay [4] and in [16] was inactive. The Potency result in assay [3], in assay [6], in assay [7], in [11] and in assay [14] was “inactive” each time. The activation was -0.848% (inactive) in assay [8] and -0.637% (inactive) in assay [9].
With `CC1(C)C(=O)NC(=O)N1CO`, the max response in assay [1] is 11.7%; in assay [5], -10.3%; in assay [18] it was -6.79%; in [19] it was -4.89% (inactive); in assay [10], -1.57% (inactive); in assay [12] it was -2.23% (inactive). In addition, the figures for the max response in [13] and in assay [15] were -2.85% (inactive) and 1.33% (inactive), respectively. For the same compound, the result in assay [2], in assay [4] and in [16] was inactive. The Potency result in [3], in assay [17], in [6], in assay [7], in assay [11] and in assay [14] was “inactive” throughout. Also, the activation in assay [20] is -0.511% (inactive); in assay [8] it was -2.55% (inactive); in assay [9], 1.93% (inactive).
For `CSc1ccc(Cl)cc1`, the max response in assay [1] is 24.7%; in [5], 8.86%; in assay [18], 18.6%; in assay [10], -0.0243% (inactive); in assay [12], -9.05% (inactive); in [13], -19.5% (inactive). For the same compound, the max response in [15] is -1.44% (inactive). For the same compound, the result in [2], in [4] and in [16] was inactive. Also, the Potency result in assay [3], in [17], in assay [7], in [11] and in assay [14] was “inactive” throughout. Moreover, the activation in assay [8] was -1.66% (inactive); in assay [9] it was -3.53% (inactive).
Take `CO/N=C1\C[C@]2(C[C@@H]3C[C@@H](C/C=C(\C)C[C@@H](C)/C=C/C=C4\CO[C@@H]5[C@H](O)C(C)=C[C@@H](C(=O)O3)[C@]45O)O2)O[C@H](/C(C)=C/C(C)C)[C@H]1C`: the Potency is 17.8 µM (active) in [17], 44.7 µM (active) in assay [12] and 28.2 µM (active) in [14]. In addition, the activation in assay [9] was 0.384% (inactive). Further, in [11], the Potency result was “inactive”.
For `C=C(C)C(=O)OCCC[Si](OC)(OC)OC`, the max response in [1] was 51.6%; in assay [5], -14.5%; in [18], -3.97%; in [19] it was -21.4% (inactive); in [10] it was -1.45% (inactive); in assay [12], -0.904% (inactive). Further, the results for the max response in assay [13] and in assay [15] were -1.87% (inactive) and -1.68% (inactive), respectively. The outcome in [2] was inactive. In addition, the Potency result in assay [3], in assay [6], in assay [7], in [11] and in assay [14] was “inactive” in each case. The activation in [20] is -1.41% (inactive); in [8] it was -3.72% (inactive); in [9], -2.37% (inactive).
In the case of `CCCCCCCCC(=O)O`, the max response is -26.9% in assay [1]; -21.9% in assay [5]; -8.04% in assay [18]; 1.35% (inactive) in assay [10]; -7.02% (inactive) in assay [12]; -14.6% (inactive) in assay [13]. The max response in assay [15] is -1.4% (inactive). Moreover, the figures for the activation in [20] and in [9] were 4.29% (inactive) and 2.74% (inactive), respectively. Moreover, the Potency result in [14] is “inactive”. Moreover, the compound was classed as inactive in assay [16].
Turning to `CCC(C)(C)C1CCC(O)CC1` (stereo not drawn), the max response in [1] is -12.1%; in assay [5], -12.5%; in [18] it was 9.01%; in assay [19], -29.4% (inactive); in assay [12], -8.65% (inactive); in [15], -1.01% (inactive). Moreover, the outcome in assay [2], in assay [4] and in assay [16] was inactive. In addition, the Potency entry in assay [3], in assay [17], in assay [6], in [7], in assay [11] and in [14] was “inactive” in each case. For the same compound, the activation in assay [8] is -0.533% (inactive); in [9], -0.126% (inactive).

These data come from PubChem BioAssay (NCATS).
